High-throughput results (PubChem BioAssay)
TDP1 inh = blocks human tyrosyl-DNA phosphodiesterase 1. Q9NUW8. recombinant TDP1, AlphaScreen DNA substrate cleavage. Potency, µM (titrated, usually from 130 µM), most hits filed as inhibitors. 350,000 tested, 0.28% active. AID 485290; also: nearly all actives have a fitted effect of over 40% in size
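Here, a 5' biotin and 3' phosphotyrosine-FITC DNA oligonucleotide reports Tdp1 activity: intact substrate bridges AlphaScreen beads, while cleavage leaves a 3' phosphate and drops signal. All incubations at room temperature.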
G9a block = blocks human histone lysine methyltransferase G9a. Q96KQ7. Potency, µM (top dose mostly 102 µM), actives largely listed as inhibitors. 350,000 tested, 8.8% active. G9a H3K9 monomethylation, AlphaScreen, 2 h. AID 504332; also: nearly all actives have a fitted effect of over 75% in size
Target sequence (Q96KQ7 913-1193 limits assumed): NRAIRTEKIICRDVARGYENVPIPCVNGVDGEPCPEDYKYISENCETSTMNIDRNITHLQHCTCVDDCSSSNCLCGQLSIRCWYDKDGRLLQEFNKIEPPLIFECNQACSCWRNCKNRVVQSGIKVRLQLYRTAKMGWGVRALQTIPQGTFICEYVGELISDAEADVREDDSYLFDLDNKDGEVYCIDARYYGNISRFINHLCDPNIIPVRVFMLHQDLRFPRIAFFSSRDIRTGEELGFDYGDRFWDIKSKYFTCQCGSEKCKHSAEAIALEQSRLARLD
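Using a bead-based AlphaScreen, monomethylated H3K9 product from 2 h room-temperature reactions (G9a 20 nM, peptide 500 nM, SAM 20 uM) was detected with 0.5 ug/mL rabbit anti-H3K9me1 antibody.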
Sfp inh = inhibitors of Bacillus subtilis Sfp phosphopantetheinyl transferase; 310,000 tested, 3.5% active; Potency, µM, hits mostly inhibitors; Biochemical Sfp PPTase activity, qHTS; Q9F4F7;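 also: the enzyme is Sfp with the accession as filed and its product quenches rhodamine fluorescence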
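Sfp 15 nM + cpd, 15 min RT; start w/ rhodamine-CoA 5 uM, BHQ-2-YbbR 12.5 uM (final); 50 mM Hepes pH 7.6, 10 mM MgCl2, 0.01% NP-40, 0.01% BSA; read 525/598 nm at 0 and 30 min.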
HP1b chromo inh = inhibitors of HP1-beta chromodomain binding to methylated histone tails; P83916; AlphaScreen HP1-beta / biotin-H3K9me3 peptide binding; Potency, µM (highest dose often 114 µM), hits mostly inhibitors; 390,000 tested, 0.56% active; also: nearly all actives have a fitted effect of over 70% in size
Target sequence (P83916 whole entry, looked up): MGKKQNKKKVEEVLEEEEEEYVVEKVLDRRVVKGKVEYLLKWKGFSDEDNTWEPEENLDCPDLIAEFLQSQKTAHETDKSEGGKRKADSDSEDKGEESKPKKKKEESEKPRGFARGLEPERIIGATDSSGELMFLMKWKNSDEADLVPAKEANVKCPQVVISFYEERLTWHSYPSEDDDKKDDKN
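HP1-beta protein (50 nM final) preincubated 30 min at room temperature with biotinylated H3(1-18)K9me3 peptide (50 nM) in PBS pH 7.4, 0.01% Tween-20, then compound added for 30 min. AlphaScreen streptavidin donor/nickel chelate acceptor beads (10 ug/mL final), 30 min dark, luminescence read.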
BAZ2B block = BAZ2B (human) inhibition; 360,000 tested, 4.4% active; Q9UIF8; Potency, µM (doses to about 114 µM), most hits filed as inhibitors; AlphaScreen BAZ2B-H3K14Ac peptide displacement; AID 504333; also: nearly all actives have a fitted effect of over 60% in size
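In this displacement format the biotinylated H3(5-23) peptide acetylated at Lys14 serves as ligand at 50 nM, with BAZ2B at 50 nM in PBS pH 7.4 containing 0.01% Tween-20. Donor and acceptor beads are 10 ug/mL final.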
JMJD2A Tudor = inhibitors of human JMJD2A Tudor domain; O75164; Potency, µM (titrated, usually from 114 µM), actives largely listed as inhibitors; 390,000 tested, 4.4% active; AlphaScreen JMJD2A-Tudor / H3K4me3 peptide binding; also: nearly all actives have a fitted effect of over 50% in size
A number is an active result; - = inactive; ? = inconclusive; . = not tested or not shown; [ ] = dose if it differs, or a comment. An excerpt weighted towards active compounds, which were near 12% of everything screened. Calls follow the shape of the dose curve; as a rule, active = well fitted curve in the direction sought with a large enough effect; inconclusive = small, poorly fitted or top-dose-only effect, or another doubt; inactive = no such curve, though single readings can be large; an effect the other way counts as inactive or inconclusive.

SMILES	TDP1 inh	G9a block	Sfp inh	HP1b chromo inh	BAZ2B block	JMJD2A Tudor
COC(=O)c1sccc1-c1ccc(/C=N/OC(=O)c2ccccc2)o1	-	-	50µM	-	-	-
Cc1cc(C)c(C)c(OCCCCN(C)Cc2ccccc2)c1	.	10µM	-	?	50µM	11µM
CCn1cnc2cc(NCc3ccc(Br)cc3)ccc21	.	13µM	-	?	45µM	14µM
C=C1C2CC[C@]3(CCC4[C@@]5(C)CCC[C@@]4(CN(CCO)C5)[C@@H]3C2)[C@@H]1O (some centres undefined)	-	.	-	.	.	.
Cc1nnc(SCC(=O)NC(=O)NCc2ccco2)s1	-	-	-	-	-	-
Cc1ccc(CC(Cc2nc3ccccc3[nH]2)c2nc3ccccc3[nH]2)cc1 (centres undefined)	-	.	-	.	.	.
Cc1ccccc1N=Nc1c(O)n(C)c2ccccc12	-	7.9µM	-	-	-	-
COc1ccc2c(c1)[nH]c1c(=O)n(/N=C/c3ccc(OC)c(CN4CCCCC4)c3)cnc12	-	-[12.7 µM]	-	-	-	-
Cc1n[nH]c(=S)n1/N=C/c1ccc(-c2ccccc2[N+](=O)[O-])o1	-	?	8.9µM	-	-	40µM
CC(=O)c1ccc(OCCCC(=O)Nc2cccc(S(=O)(=O)N3CCCCC3)c2)cc1	-	?	.	-	-	-
O=C(NCCN1CCNCC1)c1ccccn1	-	45µM	?	-	?	1.1µM
O=C(O)/C=C/C(=O)Nc1ccc(SC(F)(F)C(F)(F)C(F)(F)F)cc1	-	-	-	-	-	-
CCOC(=O)/C(=N\Nc1ccc(Br)cc1)N1CC(C)OC(C)C1 (centres undefined)	-	3.16µM	-	-	-	?
CC1(C)CC(=O)c2cc(-c3nc(-c4ccc(F)cc4)cs3)c(=O)[nH]c2C1	-	1.3µM	.	-	71µM	?
O=C(COc1ccccc1)Nc1nnc(-c2ccc3c(c2)CCCC3)o1	-	-	-	-	-	-
CCc1nc2ccccc2c(=O)n1NC(=O)c1c(O)c2ccccc2[nH]c1=O	-	-	-	-	?	79.4µM
CSCC[C@H](NC(=O)[C@H]1CC[C@H](CNC(=O)[C@@H](N)Cc2ccccc2)CC1)C(=O)O	.	-	-	-	-	-
CC12CCC(=O)N1C(C(=O)Nc1nc3ccc(F)cc3s1)CS2 (centres undefined)	-	-	.	-	-	-
O=C(Nc1sc2c(c1C(=O)O)CCCC2)c1cccc(Cl)c1	.	-	-	-	-	-
CC1CCCN(C(=S)Nc2ccc(F)cc2)C1 (centres undefined)	-	-	-	-	-	-
O=C(c1cc(-c2ccccc2)nn1-c1ccccc1)N1CCN(S(=O)(=O)c2c(F)cccc2F)CC1	-	-[0.501 µM]	.	-	-	-
O=C(c1cccc([N+](=O)[O-])c1)N1CCN(C/C=C/c2ccccc2)CC1	-	-	-	-	-	-
O=C(Oc1ccc(-c2ccccc2)cc1)c1ccco1	.	.	.	-	.	-
CSC1=N/C(=C\c2ccccc2F)C(=O)S1	-	45µM	56µM	-	-	-
CC(C)CN(CC(C)C)C(=O)CC(=O)NC(=O)c1ccc(Cl)cc1	-	-	-	-	89.1µM	-
SMILES	TDP1 inh	G9a block	Sfp inh	HP1b chromo inh	BAZ2B block	JMJD2A Tudor
O=c1[nH]c(N/N=C/c2cc3c(cc2[N+](=O)[O-])OCO3)nc2ccccc12	-	18µM	?	-	-	-
Cc1ccc(/C=c2/sc3nnc(-c4ccccc4Cl)n3c2=O)o1	-	11µM	13µM	-	40µM	22µM
Cc1cc(C)c(OCC(=O)Nc2cc(C(=O)O)cc(C(=O)O)c2)cc1C	-	-	-	-	-	-
COCC(=O)N1CCC[C@@]2(CCN(Cc3ccccc3)C2)C1	.	-[12.7 µM]	-	.	.	.
Cc1cc(-c2ccc(Br)cc2)n[nH]1	-	-	-	-	-	-
COCCn1c(-c2ccc(OC)cc2)cnc1SCC(=O)Nc1ccc(OC)cc1OC	-	?	-	-	45µM	-
CCOc1ccccc1NC(=O)C(NCC1(N2CCCCC2)CCCCC1)c1ccccc1 (centres undefined)	-	-	?	-	79µM	79µM
Cc1ccc(NC(=O)CCS(=O)(=O)c2ccc(Br)cc2)nc1	-	-	-	-	-	20µM
CCOC(=O)c1c(-c2ccccc2)oc2ccc(OCC)cc12	-	-	?	-	-	-
COc1ccc(CNC(=O)c2ccc3nc(CCc4ccccc4)oc3c2)c(OC)c1	-	-	.	-	-	-
CC(=O)c1cc(-c2ccc(F)cc2)n(CCC(=O)NCc2ccccc2C)c1C	-	-	.	-	-	-
COc1ccc(Br)cc1CN1CCCCCC1	.	31.6µM	-	-	?	22.4µM
CSC(=S)NN=C(C)c1cccc(C)n1	.	.	.	-	.	5µM
O=C(O)CN1C(=O)/C(=C\c2ccccc2OCc2ccc(Cl)cc2)SC1=S	.	-[2.33 µM]	-	-	?	?
CC12CCC3C(CCC4CC(O)CCC43C)C1CC=C2c1ccccc1 (centres undefined)	-	.	-	.	.	.
Cc1cccc(NC(=O)c2sc3nc4c(c(-c5cccs5)c3c2N)CN(C)CC4)c1	-	45µM	?	-	?	?
CC(C)CC(=O)Nc1nc2ccc(S(C)(=O)=O)cc2s1	-	50µM	20µM	-	-	-
CN(C)c1ccc(-c2n[nH]c(=S)n2-c2ccccc2)cc1	-	1.8µM	-	-	-	7.9µM
Cc1sc(NC(=O)c2ccco2)c(C(=O)c2ccc(Cl)cc2)c1C	-	22.4µM	39.8µM	?	?	?
Cc1ccc(/C=c2\sc3nc(-c4ccccc4Br)nn3c2=O)o1	.	3.5µM	?	-	50µM	50µM
C/C(=N\Nc1ccc(C(=O)O)cc1)c1ccc2c(c1)Nc1ccccc1S2	-	11µM	-	?	50µM	?
